ugtP null kill: growth inhibition of S. aureus ugtP deletion strain. S. aureus RN4220 ugtP deletion, OD600 growth, 16 h. 330,000 compounds, 0.54% hits. AID 1259309. growth inhibition, % (test concentration not listed); in the data active = growth inhibition above about 68%;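 also: plate controls were untreated wells for no effect and antibiotic for full effect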
PfHsp40 rescue: rescue of PfHsp40-mediated yeast toxicity; S. cerevisiae expressing PfHsp40, growth rescue, ATP luminescence; growth rescue, % at 12.5 µM; 340,000 compounds, 0.68% hits; AID 504582; in the data active = growth rescue above about 28%, passing the limit was not always enough;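 also: yeast W303a lacking pdr1 and pdr3 grown in galactose medium; growth measured after three days at 30 °C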
RN4220 kill: kills Staphylococcus aureus RN4220; 330,000 compounds, 0.33% hits; S. aureus RN4220 growth, OD600, 16 h; inhibition, % (test concentration not listed); in the data active = inhibition above about 85%;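 also: plate controls were untreated cells for no effect and reference antibiotic for full effect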
PrPC TRFRET: cell surface PrPC inhibition, primary TR-FRET screen | TR-FRET read-out | AID 720596 | inhibition, % at 13.8 µM | 370,000 compounds, 0.43% hits | P04156; in the data active = inhibition above about 24%; also: 0% = median of the test wells and 100% = reference compound wells
VHR inh abs: DUSP3 (human) phosphatase inhibition; inhibition, % at 13.3 µM; 290,000 compounds, 0.52% hits; recombinant VHR phosphatase, pNPP absorbance; AID 1654; P51452; in the data active = inhibition above about 50%
Target sequence (P51452 whole entry, looked up): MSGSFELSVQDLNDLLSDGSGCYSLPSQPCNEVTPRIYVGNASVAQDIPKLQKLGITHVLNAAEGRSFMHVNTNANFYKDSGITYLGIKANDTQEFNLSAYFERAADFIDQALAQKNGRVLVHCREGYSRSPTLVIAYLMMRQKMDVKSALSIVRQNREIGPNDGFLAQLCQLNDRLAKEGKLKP
An asterisk follows results filed as active; . = no result given. Compounds with a hit are over-represented: about 1.8% of the library has one in this group of screens.

SMILES | ugtP null kill | PfHsp40 rescue | RN4220 kill | PrPC TRFRET | VHR inh abs
Cc1cccc(C(N)=NOC(=O)Cc2ccccc2)c1 | -1.8 | . | 2.4 | . | .
COC(=O)C1=C(c2ccc(OCc3ccccc3)cc2)CC2CCC1N2C(=O)NCc1ccc([N+](=O)[O-])cc1 (stereo not given) | 33.0 | . | -9.9 | . | .
C=CCn1c(=C2C(=O)N(CC)C(=S)N2C)sc(=C2Sc3cc(OC)ccc3N2C)c1=O | 1.8 | . | 2.1 | . | .
COC(=O)C1=C(c2cccc(OCc3ccccc3)c2)CC2CCC1N2C(=O)NCCOc1ccccc1 (stereo not given) | 3.3 | . | -3.7 | . | .
Oc1ccc[n+](C=Cc2ccccc2)c1 | -7.1 | . | 5.4 | . | .
CCC(C)[C@H](NC(=O)N1CC(=O)Nc2ccccc21)C(=O)Nc1nccs1 (stereo not given in full) | 15.4 | -0.7 | 3.1 | -0.5 | 52.5*
CCOc1ccc(C=NNc2cc(C)nc(N3CCOCC3)n2)cc1 | -4.0 | . | 3.9 | . | .
COc1ccc(/C=C/C(=O)NC(=S)NNC(=O)c2c(-c3ccccc3)noc2C)cc1 | . | -0.8 | . | -4.1 | 37.8
Nc1nnc(SCC(=O)Nc2ccc(Cl)c(C(=O)O)c2)s1 | -0.6 | -0.8 | -0.9 | -9.8 | 56.4*
Cc1ccc(Cl)cc1NC(=O)CSc1sc2c(O)cc(=O)[nH]c2c1C#N | 6.9 | 47.1* | 3.0 | 9.8 | 20.3
CN(C)C(N)=NCCCC(N)C(=O)O (stereo not given) | -3.2 | . | -1.5 | . | .
O=C(COC(=O)c1cc2ccccc2cc1O)NC1CCCCC1 | 4.1 | -1.3 | 7.1 | -0.5 | .
COc1ccc2[nH]c3c(c2c1)C1CCN2C(=O)CCCC(C3)C12 (stereo not given) | 3.5 | . | 5.8 | . | .
O=C(Nc1ccccc1)C1=CC(c2ccccc2)CC(OCc2ccc(CO)cc2)O1 (stereo not given) | 2.5 | . | 3.2 | . | .
COc1ccccc1-c1coc2c(CN3CCC(C)CC3)c(O)ccc2c1=O | . | -1.0 | . | -3.4 | 57.0*
CCOc1ccc(C2=Nn3c(nnc3-c3cccnc3)SC2)cc1 | 1.2 | 0.4 | 0.6 | -3.1 | 57.4*
CC1SCC(=NOCc2c(Cl)cccc2Cl)CS1 (stereo not given) | 49.5 | 59.1* | 3.8 | -4.5 | 12.5
CC1CCC(=C(C#N)C(=O)Nc2cccc(Cl)c2)CC1 (stereo not given) | -9.7 | 0.0 | 2.5 | 6.4 | 11.3
O=C(Nc1ccccc1)C1=CC(C2CC2)CC(OCCCCO)O1 (stereo not given) | -0.9 | . | 4.9 | . | .
O=C(CSc1ccc(-c2ccccn2)nn1)N1CCCC1 | 3.8 | 90.5* | 0.8 | 11.2 | 16.5
CC(C)CCC[C@](C)(O)c1ccc(C(=O)O)cc1O | . | . | . | 1.6 | .
Cc1ccc(NC(=O)c2cc([N+](=O)[O-])ccc2N2CCCC2)cc1 | 0.0 | 3.2 | 4.7 | -3.2 | 25.7
c1ccc(-c2nc3ccccc3[nH]2)cc1 | -0.9 | -0.5 | 5.3 | 2.7 | 25.1
COc1ccc(C(C(=O)NCCC(C)C)N(CCO)C(=O)c2snc(C(N)=O)c2N)cc1 (stereo not given) | 3.6 | 0.1 | 0.5 | -4.1 | 53.3*
O=C(Nc1ccc2nn(-c3ccccc3)nc2c1)c1cccnc1 | -4.5 | 114.6* | -2.2 | -2.0 | 32.2
SMILES | ugtP null kill | PfHsp40 rescue | RN4220 kill | PrPC TRFRET | VHR inh abs
Cc1cc(C(=O)N/N=C/c2ccc(O)c(O)c2O)c(C)n1-c1ccccc1 | . | 87.2* | . | 8.3 | 10.3
COC(=O)C1=C(c2c(C)noc2C)CC2CCC1N2C(=O)NCc1ccc2c(c1)OCO2 (stereo not given) | 6.3 | . | 2.0 | . | .
COc1ccc(CCCC(=O)NN=Cc2ccc(C)cc2)cc1 | 1.4 | . | 5.2 | . | .
COC(=O)C1=C(c2cccc(OCc3ccccc3)c2)CC2CCC1N2C(=O)NNCc1ccccc1 (stereo not given) | 8.7 | . | -2.0 | . | .
CN1C2CCC1C(C(=O)N1CCOCC1)=C(O)C2 (stereo not given) | 0.9 | . | 5.6 | . | .
COc1ccc(N(C(=O)c2ccncc2)S(=O)(=O)c2ccccc2)cc1 | 5.3 | 340.0* | 4.6 | -2.8 | 2.3
Cc1ccc(C2CC2C(=O)NNC(=S)Nc2cccc(Cl)c2)cc1 (stereo not given) | -8.1 | 78.7* | -6.5 | 13.6 | -4.8
Cc1ccccc1Cn1nnc2c1C(=O)c1ccccc1C2=O | 50.8 | 0.3 | 39.0 | -5.5 | .
CC(=NNC(=O)CN1CCN(S(=O)(=O)c2ccc(Br)cc2)CC1)c1ccncc1 | 8.2 | . | 3.1 | . | .
COC(=O)C1=C(c2ccc(OC(F)(F)F)cc2)CC2CCC1N2C(=O)N1CCOCC1 (stereo not given) | 2.1 | . | 7.3 | . | .
Cn1c(N/N=C2\CCCc3ccccc32)nc2c1c(=O)n(Cc1ccc(F)cc1)c(=O)n2C | . | 0.3 | . | -1.7 | 59.9*
O=C(Nc1nnc(-c2ccccc2Cl)o1)c1nc2ccccc2s1 | 99.9* | 17.7 | 98.5* | -6.7 | 53.3*
O=C(c1ccc(F)cc1)N1CCC2(CC1)NCCc1[nH]cnc12 | 3.7 | -0.6 | 1.5 | -0.8 | 55.6*
